# Results: PubChem BioAssay
# The other results are listed elsewhere or left out. Values without a mark were called inactive. Active and inactive are the calls of the source.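 How the source made its calls, unless noted: active means activation above the mean of solvent-only control wells plus 3 SD, set per campaign (cut at about 130% in these data); inactive means the rest.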
# Legend:
# [1] = STAT1 signaling activators, confirmation, cell-based, HTS, luciferase reporter (AID 1262;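 active means activation above a set limit carried over from the earlier primary STAT1 screen, cut at about 140% in these data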;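 further: simple ratio to median IFN-gamma plus DMSO wells so 0% means no light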); settings: NIH 3T3 STAT1-luciferase reporter, IFN-gamma potentiation, luminescence; at 5.7 µM; hits give high values; 100% = IFN-gamma EC80 alone, no compound
# [2] = NF-kB reporter activators, TNF-alpha stimulated, counter-screen for STAT1 activator project, cell-based, HEK293T, luciferase luminescence (AID 1306); settings: at 5.7 µM, hits give high values, 100% = TNF-alpha with vehicle only;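 further: TNF-alpha given at a submaximal dose yielding about 80% of full reporter signal; values are well signal over median control so 100% means no change and 0% no light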
# [3] = molecular target: Signal transducer and activator of transcription 3 (Homo sapiens) (UniProt P40763); experiment: STAT3 reporter activation by STAT1 hits, confirmation, counter-screen for STAT1 activator project, U3A cells, luciferase, luminescence (AID 1316;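 active means activation above the solvent-only control well mean plus 3 SD, set per plate batch, cut at about 110% in these data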;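 further: 0% = no luminescence and 100% = median IL-6 plus DMSO wells; higher means more STAT3 reporter activation so hits are non-selective activators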); settings: IL-6, luminescence, at 5.7 µM, hits give high values, 100 = IL-6 alone, no compound effect, cells lack STAT1
# [4] = system: DAF-12 nuclear receptor (Heterodera glycines), GAL4-LBD fusion; experiment: H. glycines DAF-12 receptor agonists, confirmation, cell-based, luminescence, HEK293, GAL4-LBD fusion (AID 743050;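 active means mean activation over triplicate wells above the hit cutoff derived from the earlier primary screen, cut at about 11% in these data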;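 further: 0% = DMSO low control and 100% = 2 mM sodium butyrate high control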); settings: HEK293 GAL4-hgDAF12 luciferase reporter, agonist mode; at 6.8 µM; hits give high values; percent of butyrate response
# [5] = molecular target: Oxysterols receptor LXR-beta (Homo sapiens) (UniProt P55055); experiment: LXR agonists, Gal4 luciferase reporter, confirmation, counter-screen for hgDAF-12 agonist project, cell-based, luminescence, HEK293, H. glycines campaign (AID 743051;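 active means mean activation of the triplicate above a set limit carried over from the primary screen, none filed active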); settings: 24 h, at 6.8 µM, hits give high values
# Sequence of Oxysterols receptor LXR-beta (Homo sapiens) (P55055 whole entry, looked up, the tested form may be a part): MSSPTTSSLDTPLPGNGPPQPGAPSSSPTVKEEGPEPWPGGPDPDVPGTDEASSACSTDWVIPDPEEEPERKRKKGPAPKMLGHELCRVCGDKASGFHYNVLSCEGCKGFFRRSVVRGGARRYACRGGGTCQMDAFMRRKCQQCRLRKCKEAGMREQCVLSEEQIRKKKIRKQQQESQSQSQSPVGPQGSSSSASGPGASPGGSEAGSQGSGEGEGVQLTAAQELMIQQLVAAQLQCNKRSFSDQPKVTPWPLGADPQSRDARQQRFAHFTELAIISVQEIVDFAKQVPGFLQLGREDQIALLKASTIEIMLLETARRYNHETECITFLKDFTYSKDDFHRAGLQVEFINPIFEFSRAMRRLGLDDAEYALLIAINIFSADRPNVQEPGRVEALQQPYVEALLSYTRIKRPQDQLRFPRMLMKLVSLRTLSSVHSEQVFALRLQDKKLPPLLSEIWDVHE
# [6] = molecular target: Oxysterols receptor LXR-beta (Homo sapiens) (UniProt P55055); experiment: LXR agonists, Gal4 luciferase reporter, confirmation, counter-screen for hcDAF-12 agonist project, cell-based, luminescence, HEK293, H. contortus campaign (AID 743027;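 active means mean percent activation of the reporter above a cutoff set as the average over tested compounds plus their standard deviation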); settings: HEK293 Gal4-LXR tk-luc reporter, 24 h, at 6.8 µM, hits give high values, normalized: DMSO 0%, positive control 100%
# [7] = system: Nuclear hormone receptor DAF-12 (Haemonchus contortus); experiment: H. contortus DAF-12 receptor agonists, confirmation, cell-based, luminescence, HEK293, lit1-tk-luc, triplicate (AID 743032;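 active means mean activation across triplicate tests above the threshold derived from the earlier primary screen, cut at about 5.5% in these data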;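 further: 0% = DMSO only wells and 100% = 3 µM Δ7-dafachronic acid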); settings: HEK293 hcDAF-12 lit1-tk-luc reporter, at 6.8 µM, hits give high values, % of Δ7-dafachronic acid response
# [8] = molecular target: Sphingosine 1-phosphate receptor 4 (Homo sapiens) (UniProt O95977); experiment: S1P4 receptor antagonists, human, confirmation, cell-based (AID 1524; in the data active means inhibition above about 30%); settings: S1P4-expressing cell line, antagonist mode, reporter read-out; at 4.98 µM; hits give high values
# Sequence of Sphingosine 1-phosphate receptor 4 (Homo sapiens) (O95977 whole entry, looked up): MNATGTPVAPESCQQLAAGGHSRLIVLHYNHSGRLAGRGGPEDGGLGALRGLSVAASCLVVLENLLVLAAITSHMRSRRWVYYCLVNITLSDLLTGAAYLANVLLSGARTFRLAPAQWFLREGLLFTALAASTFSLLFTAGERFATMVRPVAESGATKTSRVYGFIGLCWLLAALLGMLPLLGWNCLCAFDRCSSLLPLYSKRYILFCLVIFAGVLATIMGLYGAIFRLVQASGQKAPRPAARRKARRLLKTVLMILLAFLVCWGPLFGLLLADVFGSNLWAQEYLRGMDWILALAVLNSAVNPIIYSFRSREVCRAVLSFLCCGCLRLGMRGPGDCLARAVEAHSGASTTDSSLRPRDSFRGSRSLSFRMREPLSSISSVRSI
# [9] = molecular target: Sphingosine 1-phosphate receptor 1 (Homo sapiens) (UniProt P21453); experiment: S1P1 receptor antagonists, human, counter-screen for S1P4 antagonist project, cell-based (AID 1564; in the data active means inhibition above about 40%;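 further: receptor stimulated with S1P near its EC80; 0% = agonist stimulated wells and 100% = vehicle only wells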); settings: cell-based S1P1 antagonist counterscreen, at 4.98 µM, hits give high values
# Sequence of Sphingosine 1-phosphate receptor 1 (Homo sapiens) (P21453 whole entry, looked up): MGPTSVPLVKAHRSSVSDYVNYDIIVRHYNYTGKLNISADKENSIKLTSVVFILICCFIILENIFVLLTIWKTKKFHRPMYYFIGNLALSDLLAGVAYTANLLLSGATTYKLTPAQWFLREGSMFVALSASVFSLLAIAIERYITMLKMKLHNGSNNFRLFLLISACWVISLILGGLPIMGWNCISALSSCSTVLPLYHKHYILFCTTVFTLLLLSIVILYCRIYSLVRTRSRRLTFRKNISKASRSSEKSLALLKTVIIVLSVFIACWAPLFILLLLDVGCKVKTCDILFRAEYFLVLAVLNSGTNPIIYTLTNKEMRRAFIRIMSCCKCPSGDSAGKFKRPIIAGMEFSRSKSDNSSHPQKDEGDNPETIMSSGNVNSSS
# [10] = KLF5 expression inhibitors, confirmation, DLD-1 cells, luminescence (AID 1834;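 active means inhibition above a set limit taken from the earlier primary screen, cut at about 63% in these data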;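 further: 0% = DMSO wells and 100% = LY294002 at 200 µM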); settings: DLD-1 KLF5 promoter firefly luciferase reporter, at 4 µM, hits give high values
# [11] = cytotoxicity in rat IEC-6 cells, cytotoxicity control for KLF5 inhibitor project, cell-based, luminescence, triplicate (AID 1905; in the data active means inhibition above about 23%;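 further: cells exposed to compounds for 48 hours before viability read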); settings: IEC-6 rat intestinal cells, viability luminescence; at 4 µM; hits give high values
# [12] = STAT3 reporter inhibitors, retest of hits, confirmation, U3A cells, luciferase, luminescence (AID 1265;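 active means inhibition above the hit cutoff computed for the primary STAT3 screen, cut at about 44% in these data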;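 further: 0% = IL-6 plus DMSO and 100% = IL-6 plus nifuroxazide control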); settings: IL-6 STAT3 luciferase reporter, at 5.7 µM, hits give high values, cell line lacks STAT1
# [13] = NF-kB reporter inhibitors in human cells, confirmation, counter-screen for STAT3 inhibitor project, cell-based, HEK293T, luciferase, TNF-alpha stimulus (AID 1308;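 active means inhibition above the mean of solvent-only control wells plus 3 SD, cutoff set per campaign, cut at about 13% in these data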;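 further: 0% = TNF-alpha with DMSO and 100% = TNF-alpha with MG high control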); settings: TNF-alpha induced, at 5.7 µM, hits give high values
# [14] = STAT1 reporter inhibitors, IFN-gamma induced, confirmation, counter-screen for STAT3 inhibitor project, cell-based, NIH 3T3, luciferase luminescence (AID 1317;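 active means inhibition above the mean plus 3 SD of solvent-only control wells, limit set per screening run, cut at about 16% in these data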;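 further: 0% = DMSO with IFN-gamma and 100% = nifuroxazide control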); settings: NIH 3T3 STAT1-luciferase reporter, at 5.7 µM, hits give high values
structure (smiles),measurement,setting,value
CCc1ccc(NC2Nc3cc(C)nn3S2)cc1 (stereo not drawn),activation (% of control),[1],206% (active)
same,activation (% of control),[2],141% (active)
same,activation (% of control),[3],126% (active)
same,activation,[4],18.8% (active)
same,activation,[5],0.76%
CCOc1ccc2nc(C(=O)N3CCCC(C)C3)sc2c1 (stereo not drawn),activation (% of control),[1],217% (active)
same,activation (% of control),[2],133%
same,activation (% of control),[3],97.8%
same,activation,[6],1.14%
same,activation,[7],4.22%
Cc1ccccc1Nc1nc(N)nc(CSc2ccccc2)n1,activation (% of control),[1],220% (active)
same,activation (% of control),[2],126%
same,activation (% of control),[3],127% (active)
same,activation,[6],1.61%
same,activation,[7],8.23% (active)
same,activation,[4],17.7% (active)
same,activation,[5],0.84%
COc1ccc(NC(=O)/C(Cl)=C(/Cl)S(=O)Cc2ccc(C)cc2)cn1 (stereo not drawn),activation (% of control),[1],324% (active)
same,activation (% of control),[2],51.5%
same,activation (% of control),[3],103%
same,inhibition,[8],121% (active)
same,inhibition,[9],117% (active)
same,inhibition,[10],109% (active)
same,inhibition,[11],87% (active)
COc1ccccc1-c1cc(C(=O)N2CCCCC2)no1,activation (% of control),[1],204% (active)
same,activation (% of control),[2],137% (active)
same,activation (% of control),[3],116% (active)
CC(=O)c1sc(N/N=C\c2ccc(C)cc2)nc1C,activation (% of control),[1],191% (active)
same,activation (% of control),[2],143% (active)
same,activation (% of control),[3],107%
Cc1cccc(N=Nc2c(O)[nH]c3ccc(F)cc23)c1,activation (% of control),[1],160% (active)
same,activation (% of control),[2],135% (active)
same,activation (% of control),[3],109%
COc1ccc2nc(SCc3ccccc3)nc(C)c2c1,activation (% of control),[1],231% (active)
same,activation (% of control),[2],141% (active)
same,activation (% of control),[3],107%
same,activation,[6],1.78%
same,activation,[7],5.65% (active)
same,activation,[4],17.7% (active)
same,activation,[5],1%
Clc1ccc(Nc2nc(-c3cccs3)cs2)nc1,activation (% of control),[1],289% (active)
same,activation (% of control),[2],149% (active)
same,activation (% of control),[3],133% (active)
same,activation,[6],2.13%
same,activation,[7],13.6% (active)
same,activation,[4],13.1% (active)
same,activation,[5],0.65%
Cc1noc(C)c1/C=N/Nc1ccc2ccccc2n1,activation (% of control),[1],235% (active)
same,activation (% of control),[2],141% (active)
same,activation (% of control),[3],149% (active)
same,activation,[6],1.54%
same,activation,[7],15.2% (active)
COc1ccc(-c2csc(Cc3nc(O)cs3)n2)cc1,activation (% of control),[1],265% (active)
same,activation (% of control),[2],150% (active)
same,activation (% of control),[3],124% (active)
same,activation,[6],1.22%
same,activation,[7],7.02% (active)
Cc1cc2nc(SCCN3CCOCC3)[nH]c2cc1C,activation (% of control),[1],157% (active)
same,activation (% of control),[2],119%
same,activation (% of control),[3],121% (active)
CCCCCc1ccc(-c2ccc(C(=O)O)cc2)nc1,inhibition,[12],22.4%
same,inhibition,[13],-6.17%
same,inhibition,[14],-71.4%
